20 targets from the supplement of paper PMC11732987, “Enantioselective OTUD7B fragment discovery through chemoproteomics screening and high-throughput optimisation” (Communications Chemistry, 2025) can be followed below.

Sequence of UniProt P09936 (P09936 whole entry, looked up): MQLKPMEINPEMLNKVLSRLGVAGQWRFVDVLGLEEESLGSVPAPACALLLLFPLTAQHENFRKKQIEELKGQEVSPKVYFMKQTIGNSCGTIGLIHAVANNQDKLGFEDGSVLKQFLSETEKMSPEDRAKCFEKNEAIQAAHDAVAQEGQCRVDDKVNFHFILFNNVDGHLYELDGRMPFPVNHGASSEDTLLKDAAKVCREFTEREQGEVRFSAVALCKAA
Sequence of UniProt Q8N6M0 (Q8N6M0 whole entry): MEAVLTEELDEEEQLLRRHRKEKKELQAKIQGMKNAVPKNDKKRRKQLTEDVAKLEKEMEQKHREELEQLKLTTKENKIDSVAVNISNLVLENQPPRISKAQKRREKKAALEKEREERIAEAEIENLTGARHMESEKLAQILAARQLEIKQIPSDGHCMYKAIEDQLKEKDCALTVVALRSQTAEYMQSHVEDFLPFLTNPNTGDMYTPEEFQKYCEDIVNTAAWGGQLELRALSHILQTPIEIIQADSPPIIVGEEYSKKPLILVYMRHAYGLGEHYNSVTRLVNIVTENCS
Sequence of UniProt P62068 (P62068 whole entry): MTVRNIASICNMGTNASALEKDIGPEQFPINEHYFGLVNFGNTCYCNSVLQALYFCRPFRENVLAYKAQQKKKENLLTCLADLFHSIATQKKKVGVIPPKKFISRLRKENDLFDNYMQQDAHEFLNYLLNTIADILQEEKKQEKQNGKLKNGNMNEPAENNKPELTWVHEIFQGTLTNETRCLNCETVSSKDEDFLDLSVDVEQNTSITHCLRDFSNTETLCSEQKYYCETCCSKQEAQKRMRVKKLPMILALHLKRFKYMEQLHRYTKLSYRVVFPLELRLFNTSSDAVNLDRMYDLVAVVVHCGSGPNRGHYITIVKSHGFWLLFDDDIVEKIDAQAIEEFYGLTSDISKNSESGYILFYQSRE
Sequence of UniProt Q86UV5 (Q86UV5 whole entry): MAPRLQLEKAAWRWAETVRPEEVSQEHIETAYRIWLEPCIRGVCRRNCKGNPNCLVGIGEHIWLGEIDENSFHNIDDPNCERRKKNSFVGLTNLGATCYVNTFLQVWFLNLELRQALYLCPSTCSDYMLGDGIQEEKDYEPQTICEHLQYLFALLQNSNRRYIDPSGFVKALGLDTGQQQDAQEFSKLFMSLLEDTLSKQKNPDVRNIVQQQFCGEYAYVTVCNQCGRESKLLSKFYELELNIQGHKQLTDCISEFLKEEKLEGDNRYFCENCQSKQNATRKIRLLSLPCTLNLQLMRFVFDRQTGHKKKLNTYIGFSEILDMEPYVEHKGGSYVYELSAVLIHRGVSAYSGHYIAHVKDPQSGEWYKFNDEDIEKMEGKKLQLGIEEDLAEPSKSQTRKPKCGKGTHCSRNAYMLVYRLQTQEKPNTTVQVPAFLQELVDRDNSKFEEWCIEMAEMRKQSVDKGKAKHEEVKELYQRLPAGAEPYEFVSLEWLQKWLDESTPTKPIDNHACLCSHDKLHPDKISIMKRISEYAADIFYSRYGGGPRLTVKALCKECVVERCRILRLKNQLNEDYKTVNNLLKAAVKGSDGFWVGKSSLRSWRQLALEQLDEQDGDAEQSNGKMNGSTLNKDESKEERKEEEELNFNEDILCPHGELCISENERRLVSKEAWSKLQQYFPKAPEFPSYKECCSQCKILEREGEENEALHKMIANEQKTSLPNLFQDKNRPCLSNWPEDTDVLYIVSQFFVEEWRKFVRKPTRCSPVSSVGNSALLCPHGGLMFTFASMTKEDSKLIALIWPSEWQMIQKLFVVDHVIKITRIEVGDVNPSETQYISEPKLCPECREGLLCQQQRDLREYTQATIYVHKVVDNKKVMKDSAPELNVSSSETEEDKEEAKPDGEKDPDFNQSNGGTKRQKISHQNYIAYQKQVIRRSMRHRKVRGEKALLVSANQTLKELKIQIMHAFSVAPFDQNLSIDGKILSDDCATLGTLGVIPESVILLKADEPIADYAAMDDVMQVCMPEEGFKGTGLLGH
Sequence of UniProt O94966 (O94966 whole entry): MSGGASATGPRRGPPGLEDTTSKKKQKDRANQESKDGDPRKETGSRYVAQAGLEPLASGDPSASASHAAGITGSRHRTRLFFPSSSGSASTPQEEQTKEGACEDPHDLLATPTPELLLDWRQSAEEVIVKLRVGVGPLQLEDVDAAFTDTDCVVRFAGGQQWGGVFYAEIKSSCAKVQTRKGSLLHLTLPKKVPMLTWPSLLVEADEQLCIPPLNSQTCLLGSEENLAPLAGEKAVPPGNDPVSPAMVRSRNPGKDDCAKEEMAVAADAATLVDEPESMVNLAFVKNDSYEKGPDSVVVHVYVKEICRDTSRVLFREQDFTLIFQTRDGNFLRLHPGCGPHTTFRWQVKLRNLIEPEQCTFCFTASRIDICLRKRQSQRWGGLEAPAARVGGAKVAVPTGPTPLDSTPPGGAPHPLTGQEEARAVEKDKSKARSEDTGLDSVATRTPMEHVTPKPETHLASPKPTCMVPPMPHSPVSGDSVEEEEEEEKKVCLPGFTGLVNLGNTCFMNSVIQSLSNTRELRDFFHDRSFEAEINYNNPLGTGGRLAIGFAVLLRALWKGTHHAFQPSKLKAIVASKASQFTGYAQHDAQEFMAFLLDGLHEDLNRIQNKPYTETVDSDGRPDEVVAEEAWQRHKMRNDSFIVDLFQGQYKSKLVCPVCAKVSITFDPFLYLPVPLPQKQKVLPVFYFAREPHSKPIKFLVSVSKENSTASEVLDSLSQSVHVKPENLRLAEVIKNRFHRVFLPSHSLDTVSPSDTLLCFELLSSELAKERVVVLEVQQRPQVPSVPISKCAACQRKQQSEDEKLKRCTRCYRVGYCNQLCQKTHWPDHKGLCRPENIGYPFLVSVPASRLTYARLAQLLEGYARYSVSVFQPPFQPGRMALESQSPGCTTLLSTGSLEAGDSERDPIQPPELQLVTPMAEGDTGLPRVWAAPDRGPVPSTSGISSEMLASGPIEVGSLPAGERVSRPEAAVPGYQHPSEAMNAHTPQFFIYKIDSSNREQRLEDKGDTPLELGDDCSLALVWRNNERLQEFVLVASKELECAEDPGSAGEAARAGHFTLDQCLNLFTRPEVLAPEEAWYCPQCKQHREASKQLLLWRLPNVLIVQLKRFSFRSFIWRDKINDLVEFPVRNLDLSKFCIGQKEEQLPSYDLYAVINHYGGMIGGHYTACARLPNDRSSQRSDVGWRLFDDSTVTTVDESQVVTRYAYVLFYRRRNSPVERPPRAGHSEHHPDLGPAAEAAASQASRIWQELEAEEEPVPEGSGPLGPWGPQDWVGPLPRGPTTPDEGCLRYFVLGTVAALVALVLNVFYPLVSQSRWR
Sequence of UniProt Q96RU2 (Q96RU2 whole entry): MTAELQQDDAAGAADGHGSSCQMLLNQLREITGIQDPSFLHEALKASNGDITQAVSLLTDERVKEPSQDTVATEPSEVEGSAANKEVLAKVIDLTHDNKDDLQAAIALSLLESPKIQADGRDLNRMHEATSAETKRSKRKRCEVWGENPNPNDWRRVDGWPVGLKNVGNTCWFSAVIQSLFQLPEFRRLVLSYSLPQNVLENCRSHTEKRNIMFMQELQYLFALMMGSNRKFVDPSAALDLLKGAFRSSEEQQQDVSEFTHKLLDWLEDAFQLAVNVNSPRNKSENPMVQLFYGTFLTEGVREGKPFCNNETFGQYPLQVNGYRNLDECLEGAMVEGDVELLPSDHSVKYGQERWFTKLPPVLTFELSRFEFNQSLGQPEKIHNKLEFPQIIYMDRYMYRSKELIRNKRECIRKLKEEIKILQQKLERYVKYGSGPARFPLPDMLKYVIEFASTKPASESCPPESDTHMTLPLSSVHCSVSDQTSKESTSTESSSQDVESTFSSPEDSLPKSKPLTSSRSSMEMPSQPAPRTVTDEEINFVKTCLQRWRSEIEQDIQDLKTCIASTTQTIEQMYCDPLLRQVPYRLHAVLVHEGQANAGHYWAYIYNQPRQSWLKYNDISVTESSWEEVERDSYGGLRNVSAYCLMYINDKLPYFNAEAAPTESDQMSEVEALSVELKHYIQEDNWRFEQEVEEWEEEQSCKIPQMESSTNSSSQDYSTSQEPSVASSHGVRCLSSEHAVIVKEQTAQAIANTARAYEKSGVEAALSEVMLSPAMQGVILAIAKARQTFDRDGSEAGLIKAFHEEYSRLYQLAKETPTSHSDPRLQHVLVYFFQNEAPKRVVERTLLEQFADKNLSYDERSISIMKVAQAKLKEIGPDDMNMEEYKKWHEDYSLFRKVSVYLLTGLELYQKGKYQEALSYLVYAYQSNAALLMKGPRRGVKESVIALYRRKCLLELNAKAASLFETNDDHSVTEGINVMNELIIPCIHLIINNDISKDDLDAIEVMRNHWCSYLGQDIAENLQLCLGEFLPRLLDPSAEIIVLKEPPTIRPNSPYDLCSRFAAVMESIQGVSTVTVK
Sequence of UniProt Q5VVQ6 (Q5VVQ6 whole entry): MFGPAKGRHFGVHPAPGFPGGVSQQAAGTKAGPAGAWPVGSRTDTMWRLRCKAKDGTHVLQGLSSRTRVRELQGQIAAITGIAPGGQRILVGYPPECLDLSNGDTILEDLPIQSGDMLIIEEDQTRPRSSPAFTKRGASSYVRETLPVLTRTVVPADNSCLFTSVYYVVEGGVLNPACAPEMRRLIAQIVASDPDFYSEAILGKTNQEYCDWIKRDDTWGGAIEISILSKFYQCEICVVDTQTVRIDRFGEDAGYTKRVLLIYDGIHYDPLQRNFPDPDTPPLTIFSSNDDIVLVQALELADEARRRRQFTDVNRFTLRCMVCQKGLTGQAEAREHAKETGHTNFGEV
Sequence of UniProt Q96FW1 (Q96FW1 whole entry): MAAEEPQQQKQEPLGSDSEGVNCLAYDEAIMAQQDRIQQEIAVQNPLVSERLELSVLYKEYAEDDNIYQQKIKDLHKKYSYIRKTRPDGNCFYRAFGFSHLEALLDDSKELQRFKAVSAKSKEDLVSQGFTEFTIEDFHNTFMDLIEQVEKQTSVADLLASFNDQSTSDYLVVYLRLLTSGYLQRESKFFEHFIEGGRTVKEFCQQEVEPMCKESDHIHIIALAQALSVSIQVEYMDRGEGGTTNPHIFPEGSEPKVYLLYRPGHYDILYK

Compound in one assay: OC1CN(Cc2sccc12)C(=O)CCl
Kind of assay: log2 ratio of Biotin-Ahx-Ub-VS probe labelling (compound/DMSO); higher = less target engagement, active = hit call of the paper (q ≤ 0.05, log2 ratio ≤ -1). The conditions noted are these: compound concentration: 50uM; treatment time: 3 h. On the procedure:
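Round 2 competitive ABPP in HEK293T lysate. Purified HTC-D2B compounds were tested at 50 and 200 µM for 3 h, followed by Biotin-Ahx-Ub-VS enrichment and diaPASEF LC-MS/MS. Values are the average log2 ratio (compound/DMSO) from an unpaired t-test (n=3 treated, n=26 DMSO).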
On to USP46 (UniProt P62068), for which the “log2 ratio of Biotin-Ahx-Ub-VS probe labelling” value (“log2 ratio” for short) is -0.289 (inactive).
As to VCPIP1 (UniProt Q96JH7), the “log2 ratio” value is -0.309 (inactive).
On the same count and under the same terms, the result for OTUB1 (UniProt Q96FW1) reads 0.196 (inactive); that for PRPF8 (UniProt Q6P2Q9), 0.0584 (inactive); that for UCHL1 (UniProt P09936), -0.248 (inactive).
On the same count and under the same terms, the result for USP19 (UniProt O94966) reads -0.389 (inactive).
Still for that read-out and setting: the same measure for ALG13 (UniProt Q9NP73): 0.00409 (inactive); for OTUD7B (UniProt Q6GQQ9): -4.49 (active).
As to UniProt Q9P2H5, the “log2 ratio” value was -0.029 (inactive).
On the same count and under the same terms, the result for OTUD6B (UniProt Q8N6M0) reads -0.139 (inactive); that for UniProt P51784, 0.0374 (inactive).
Same read-out and setting: the same measure for USP48 (UniProt Q86UV5): -0.157 (inactive); for COPS5 (UniProt Q92905): 0.136 (inactive); for USP5 (UniProt P45974): 0.084 (inactive).
Still for that read-out and setting: the result for USP28 (UniProt Q96RU2) reads -0.0634 (inactive).
In the case of USP42 (UniProt Q9H9J4), the “log2 ratio” value is -0.224 (inactive).
On the same count and under the same terms, the result for USP25 (UniProt Q9UHP3) reads 0.472 (inactive).
Same read-out and setting: the result for USP36 (UniProt Q9P275) reads -0.243 (inactive).
The same measure, in the same setting: the result for YOD1 (UniProt Q5VVQ6) reads -0.198 (inactive); that for USP9X (UniProt Q93008), 0.00293 (inactive).

Staying with this assay, now noted: compound concentration: 200uM; treatment time: 3 h.
As for USP46 (UniProt P62068), the “log2 ratio” value is -0.565 (inactive).
With VCPIP1 (UniProt Q96JH7), the “log2 ratio” value was -0.285 (inactive).
On the same count and under the same terms, the result for OTUB1 (UniProt Q96FW1) reads -0.0449 (inactive).
The same measure, in the same setting: the result for PRPF8 (UniProt Q6P2Q9) reads 0.0922 (inactive).
On the same count and under the same terms, the same measure for UCHL1 (UniProt P09936): -0.0486 (inactive); for USP19 (UniProt O94966): -0.703 (inactive).
With ALG13 (UniProt Q9NP73), the “log2 ratio” value is -0.0817 (inactive).
The same measure, in the same setting: the same measure for OTUD7B (UniProt Q6GQQ9): -5.43 (active); for UniProt Q9P2H5: -0.0467 (inactive).
Still for that read-out and setting: the same measure for OTUD6B (UniProt Q8N6M0): -0.239 (inactive); for UniProt P51784: -0.0603 (inactive); for USP48 (UniProt Q86UV5): -0.225 (inactive).
Same read-out and setting: the same measure for COPS5 (UniProt Q92905): -0.0875 (inactive); for USP5 (UniProt P45974): 0.198 (inactive).
For the target USP28 (UniProt Q96RU2), the “log2 ratio” value is -0.321 (inactive).
Still for that read-out and setting: the same measure for USP42 (UniProt Q9H9J4): 0.0756 (inactive); for USP25 (UniProt Q9UHP3): 0.301 (inactive); for USP36 (UniProt Q9P275): -0.0665 (inactive).
Same read-out and setting: the same measure for YOD1 (UniProt Q5VVQ6): -0.139 (inactive); for USP9X (UniProt Q93008): -0.116 (inactive).
